# In the library only some 3.5% were active in any assay of this set; here they are far more common.
# Pf apPOL inh = Pf-apPOL DNA polymerase inhibition; inhibition, % at 10 µM; Recombinant Pf-apPOL, molecular beacon fluorescence, 1.5 h; actives 0.25% (n = 210,000)
# mHTT CaM bind = mHTT-calmodulin interaction abrogation; P42858; AlphaScreen His-mHTT/GST-CaM binding, luminescence; inhibition, % at 15 µM; actives 3.6% (n = 190,000); AID 1671202;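 note: 0% = both proteins with DMSO and 100% = one protein alone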
# Starred values were filed as active, the others as inactive; nt = not tested or not shown. Cut-off read from the data, not from the text of the source: active = inhibition above about 50%; inactive = the rest.
SMILES,Pf apPOL inh,mHTT CaM bind
Cc1ccc(C(=O)N2CCC(CCNC(=O)c3ccccc3Cl)CC2)cc1,-8,2
CCCNS(=O)(=O)c1ccc(F)c(C(=O)Nc2ccc(Cl)c(Cl)c2)c1,-4,5
O=[N+]([O-])c1ccc(S(=O)(=O)N2CCCCCC2)cc1,3,2
Cc1ccccc1N(CC(=O)NCc1ccco1)S(C)(=O)=O,65*,2
CCCn1ccc2oc(C)c(C(=O)N3CCN(c4ccccc4)CC3)c2c1=O,1,29
CCN(CC)c1ccc(C=Nc2ccc(C)cc2)cc1,-4,-4
Cc1nnc(SCCn2c(N(C)Cc3ccccc3)nc3c2c(=O)n(C)c(=O)n3C)s1,-2,2
O=C(CC1Sc2ccccc2NC1=O)NO (stereo unspecified),4,nt
O=C(COc1nsnc1N1CCCCC1)Nc1ccc(Br)cc1,-9,51*
O=C1C2C(c3ccccc3)CC=CC2[C@H](c2ccc(C(F)(F)F)cc2)N1Cc1ccccc1 (stereo partly specified),-3,20
CCCCNC(=O)c1cnn2c(C)c(Cc3ccc(Cl)cc3)c(C)nc12,-6,11
COCCOCC1CCN(C(=O)COc2cccc(OC)c2)CC1,-11,-4
Cc1ccc2c(c1)NC1(CCN(C(=O)c3ccc(Cl)cc3)CC1)c1cccn1-2,-6,53*
O=C1CSC(c2ccc([N+](=O)[O-])cc2)N1c1ccc(Oc2ccccc2)cc1 (stereo unspecified),-2,75*
CCCCC[C@H](C)N1C[C@H](COCc2ccccc2)Oc2cc(N3CCC[C@@H]3CO)ccc2S1(=O)=O,-12,26
OCCCn1c(-c2ccccc2)csc1=Nc1cccc(Cl)c1,-5,92*
Cc1ccc(Cn2c(CN3CCC(C(=O)NCc4ccco4)CC3)cc3ccccc32)cc1,2,38
O=C(NCc1ccc(N2CCOCC2)nc1)c1cccc(Cl)c1,-3,5
CC(=O)CC[C@@H]1CC[C@]2(CCCN(C(=O)c3ccc4ccccc4n3)C2)O1,-7,2
O=[N+]([O-])c1cc([N+](=O)[O-])c2cccnc2c1N1CCOCC1,5,20
CCCCn1c(O)c(C#N)c(C)c(N=Nc2ccc(C#N)cc2)c1=O,-12,nt
CCCCCCCc1ccc(NC(=O)Nc2ccccc2C(F)(F)F)cc1,-11,nt
Cc1ccc2c(c1)/C(=C/c1nc3ccccc3c(=O)n1C)C(=O)N2,-2,26
CC1Oc2ccccc2C=C1C=CC(=O)O (stereo unspecified),-9,-2
N#C/C(=C\c1c[nH]c2ccccc12)C(=O)Nc1cc([N+](=O)[O-])ccc1Cl,-4,7
SMILES,Pf apPOL inh,mHTT CaM bind
CN(C)CCn1c2c(c3ccccc31)CCCn1nnnc1-2,-12,56*
COc1ccc(OC)c(NC(=O)c2c(N)sc3c2CCC3)c1,-10,41
COc1ccc(-c2cc(C(F)(F)F)n3ncc(C(=O)NCc4ccco4)c3n2)cc1,-5,-6
Cc1ccc(N2C(=O)CSC2c2ccc([N+](=O)[O-])cc2)cc1 (stereo unspecified),0,8
CCCc1ccc(Oc2cn[nH]c2-c2ccc(O)cc2O)cc1,4,82*
O=C1/C(=C/c2cc([N+](=O)[O-])cc(Br)c2O)Sc2ccccc21,-7,89*
COc1cccc(S(=O)(=O)N2CC3CC2CC3NC(=O)c2cccs2)c1 (stereo unspecified),0,1
COc1ccc2c(c1)NC1(CCN(C(=O)COc3ccc(F)cc3)CC1)c1cccn1-2,1,96*
NC(=O)Nc1ccc(C23CC4CC(CC(C4)C2)C3)cc1,0,18
Cc1ccccc1C(=O)N1CCN(C(C(=O)NC(C)C)C2CCCC2)CC1 (stereo unspecified),-4,-2
COC(=O)[C@H](CC(C)C)N(CCc1cn(Cc2ccc(C)cc2)nn1)S(=O)(=O)c1ccc(F)cc1Br,2,72*
O=C(c1c[nH]c2ccccc12)N1CCC2(CC1)NC(=O)N(Cc1ccc(F)cc1)C2=O,-5,58*
Cc1ccc(C(=O)N2CCC(CC(=O)NCCCN(C)c3ccccc3)CC2)cc1,-4,51*
CN(C)c1ccc(C(=O)N2CCC(CCOc3ccccc3F)CC2)cc1,-6,88*
O=C(NCCCN1CCCCC1)C1CCCN(c2ccncc2)C1 (stereo unspecified),-5,-1
COc1cccc(CC(=O)N2CCCC3(C2)Nc2ccccc2NC3=NC(C)(C)C)c1 (stereo unspecified),0,78*
O=C1OC(c2ccc(Cl)c(Cl)c2)=N/C1=C\c1ccccc1,2,5
CCCCN(CCCC)C(=O)c1c[nH]c2ccc(S(=O)(=O)Nc3ccccc3C)cc2c1=O,-12,30
